Results on 21 compounds are retold here after PubChem BioAssay.

A number with no mark means an inactive call. For part of these data: Results with a measured potency or affinity are listed apart. Calls of active or inactive are those of the source. Unless noted, the rule behind the calls is not given here.

A short description of test [1]: antimalarial activity against Dd2 strain (AID 2302;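 active = growth inhibition above 50% at the single 2 µM test dose, taken to imply half-maximal potency below 2 µM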;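 note: 0% = DMSO untreated growth and 100% = chloroquine plus artemisinin killed control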). Particulars: P. falciparum Dd2 in RBCs, LDH growth readout, 72 h; at 2 µM; active compounds read high.
Test [2] can be described thus: HepG2 cytotoxicity, primary screen, cytotoxicity control for P. falciparum antimalarial project, cell-based, ATP luminescence (AID 2303;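 active = inhibition above 50%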;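 note: 0% = DMSO wells and 100% = digitonin-killed cells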). To be noted: HepG2 viability, 24-48 h, at 10 µM, active compounds read high.
Test [3] concerns the target L-lactate dehydrogenase (Plasmodium falciparum (isolate CDC / Honduras)) (UniProt Q27743). Kind of test: PfLDH activity inhibition – cell lysate, 3D7 strain, counter-screen for P. falciparum growth inhibition project (AID 2304).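 Note: 0% = vehicle and 100% = reference inhibitor.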 Particulars: P. falciparum 3D7 crude extract, LDH APAD/NBT absorbance; at 2 µM; active compounds read high. (In general: A counterscreen serves to expose hits that act by an unwanted route or on another target.)

Test [4] in a line: inhibition of 3D7 malaria parasite growth – strain 3D7 (AID 2306).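 Note: 0% = DMSO wells and 100% = chloroquine plus artemisinin control wells.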 To be noted: P. falciparum 3D7 erythrocytic growth, LDH absorbance, 72 h; at 2 µM; active compounds read high.
The target in test [5] is Calcium-dependent protein kinase 1 (Plasmodium falciparum (isolate 3D7)) (UniProt P62344). In words: PfCDPK1 kinase inhibitors, biochemical, TCAMS library (AID 1159585; cut-off not given, nearly all actives have IC50 up to about 0.98 µM;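 note: inhibitors leave more ATP so luminescence rises with inhibition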). Particulars: recombinant PfCDPK1, Kinase-Glo ATP depletion luminescence. (Kinase-Glo reads ATP consumption through a luciferase reaction.)
The target of test [6] is Plasmodium falciparum protein kinase 6 (PK6, PF3D7_1337100) (UniProt Q8IDW1). In words: PfPK6 kinase inhibitors, biochemical, TCAMS library (AID 1159586). To be noted: recombinant PfPK6, Kinase-Glo ATP depletion luminescence.
Test [7] deals with Protein kinase 7 (PK7), Plasmodium falciparum 3D7 (PF3D7_0213400) (UniProt Q7YTF7). Kind of test: inhibition of Plasmodium PK7 catalytic activity – biochemical, TCAMS antimalarial set, Kinase-Glo luminescence (AID 1159587). Particulars: recombinant PfPK7, Kinase-Glo ATP depletion luminescence.
Test [8] has as its target Calcium-dependent protein kinase 4 (Plasmodium falciparum (isolate 3D7)) (UniProt Q8IBS5). Kind of test: PfCDPK4 kinase inhibitors, biochemical, TCAMS library (AID 1159588; cut-off not given, nearly all actives have IC50 up to about 0.91 µM). Particulars: recombinant PfCDPK4, Kinase-Glo ATP depletion luminescence.

Sequence of Plasmodium falciparum protein kinase 6 (PK6, PF3D7_1337100) (Q8IDW1 1-305): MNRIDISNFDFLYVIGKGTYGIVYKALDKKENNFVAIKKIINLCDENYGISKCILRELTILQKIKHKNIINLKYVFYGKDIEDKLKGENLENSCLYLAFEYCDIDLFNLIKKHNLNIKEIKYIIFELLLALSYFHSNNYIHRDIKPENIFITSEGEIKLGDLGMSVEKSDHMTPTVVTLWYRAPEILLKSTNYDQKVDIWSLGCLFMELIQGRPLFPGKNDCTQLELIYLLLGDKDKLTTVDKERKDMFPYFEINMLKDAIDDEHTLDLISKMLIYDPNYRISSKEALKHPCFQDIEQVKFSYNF
Sequence of L-lactate dehydrogenase (Plasmodium falciparum (isolate CDC / Honduras)) (Q27743 whole entry, looked up): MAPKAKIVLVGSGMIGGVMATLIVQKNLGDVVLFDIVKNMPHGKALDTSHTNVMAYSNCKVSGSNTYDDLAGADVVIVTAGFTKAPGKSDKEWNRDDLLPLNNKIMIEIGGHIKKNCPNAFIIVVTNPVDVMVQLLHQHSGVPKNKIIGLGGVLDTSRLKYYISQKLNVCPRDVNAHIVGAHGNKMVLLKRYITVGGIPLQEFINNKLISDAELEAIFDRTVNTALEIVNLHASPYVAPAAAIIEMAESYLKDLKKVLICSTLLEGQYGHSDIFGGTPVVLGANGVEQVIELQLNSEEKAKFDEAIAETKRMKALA
Sequence of Protein kinase 7 (PK7), Plasmodium falciparum 3D7 (PF3D7_0213400) (Q7YTF7 1-343): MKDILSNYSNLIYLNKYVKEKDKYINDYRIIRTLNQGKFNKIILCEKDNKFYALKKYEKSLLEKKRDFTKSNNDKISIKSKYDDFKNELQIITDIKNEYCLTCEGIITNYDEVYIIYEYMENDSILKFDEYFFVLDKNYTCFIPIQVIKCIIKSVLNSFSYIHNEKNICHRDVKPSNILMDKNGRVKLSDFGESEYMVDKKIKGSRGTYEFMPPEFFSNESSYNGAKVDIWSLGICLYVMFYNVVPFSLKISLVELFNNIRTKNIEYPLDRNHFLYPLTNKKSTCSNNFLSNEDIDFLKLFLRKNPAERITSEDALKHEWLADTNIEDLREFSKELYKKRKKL
Sequence of Calcium-dependent protein kinase 4 (Plasmodium falciparum (isolate 3D7)) (Q8IBS5 whole entry, looked up): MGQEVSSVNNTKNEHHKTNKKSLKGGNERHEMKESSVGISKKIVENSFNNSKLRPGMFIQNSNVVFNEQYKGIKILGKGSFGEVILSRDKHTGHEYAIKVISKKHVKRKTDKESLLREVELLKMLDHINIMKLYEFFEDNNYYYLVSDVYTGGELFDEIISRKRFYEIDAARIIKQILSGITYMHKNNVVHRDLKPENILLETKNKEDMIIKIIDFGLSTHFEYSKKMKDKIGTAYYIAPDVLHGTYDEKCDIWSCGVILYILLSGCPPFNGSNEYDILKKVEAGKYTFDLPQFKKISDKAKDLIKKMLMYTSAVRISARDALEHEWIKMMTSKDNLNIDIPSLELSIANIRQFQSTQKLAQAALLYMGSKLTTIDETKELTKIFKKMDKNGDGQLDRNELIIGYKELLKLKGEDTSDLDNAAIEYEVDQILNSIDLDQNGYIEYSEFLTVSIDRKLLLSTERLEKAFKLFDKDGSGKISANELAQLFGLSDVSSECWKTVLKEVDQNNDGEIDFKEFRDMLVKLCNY
Sequence of Calcium-dependent protein kinase 1 (Plasmodium falciparum (isolate 3D7)) (P62344 whole entry, looked up): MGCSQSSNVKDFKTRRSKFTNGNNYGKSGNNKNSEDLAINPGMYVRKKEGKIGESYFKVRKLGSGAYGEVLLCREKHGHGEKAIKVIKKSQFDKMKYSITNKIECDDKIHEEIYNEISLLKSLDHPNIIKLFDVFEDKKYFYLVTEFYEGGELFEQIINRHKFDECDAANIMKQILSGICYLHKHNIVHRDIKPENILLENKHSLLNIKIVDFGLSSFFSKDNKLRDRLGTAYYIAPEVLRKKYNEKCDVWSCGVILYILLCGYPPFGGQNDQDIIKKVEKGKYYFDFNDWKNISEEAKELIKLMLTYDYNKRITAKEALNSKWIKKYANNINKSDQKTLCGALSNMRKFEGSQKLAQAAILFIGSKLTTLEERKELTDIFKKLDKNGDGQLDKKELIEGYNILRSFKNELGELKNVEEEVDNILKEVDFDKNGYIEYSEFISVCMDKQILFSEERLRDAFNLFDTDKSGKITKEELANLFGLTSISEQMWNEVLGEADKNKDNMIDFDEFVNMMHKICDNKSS

A word on the inhibition: it is the change of the read-out against control, counted positive when it falls. Take `CC(C)N(Cc1ccc(-c2ccc(C(F)(F)F)cc2)cc1)C(=O)Cn1c(CCc2cccc(F)c2F)cc(=O)c2ccc(CCCN3CCCCC3)cc21`: the growth inhibition in test [1] was 82% (active); in test [4] it was 100% (active). Besides, the figures for the inhibition in test [2] and in test [3] were 99% (active) and 7%, respectively. The outcome in test [5], in test [6], in test [7] and in test [8] was inactive.

Turning to `O=C(CCc1ccccc1)N[C@H](Cc1c[nH]c2ccccc12)C(=O)N1CCC(NCc2ccc3c(c2)Cc2ccccc2-3)CC1`, the growth inhibition in test [1] was 8%; in test [4], 92% (active). The inhibition in test [2] was 53% (active); in test [3], -6%. Moreover, the result in test [5], in test [6], in test [7] and in test [8] was inactive.

Consider `O=C(Nc1cccc(C(F)(F)F)c1)c1cccc(S(=O)(=O)NC2CCN(CC3CCCCC3)C2)c1` (stereo not drawn), for which the growth inhibition is 45% in test [1] and 101% (active) in test [4]. The inhibition in test [2] was 37%; in test [3], -1%. The outcome in test [5], in test [6], in test [7] and in test [8] was inactive.

Take `O=C(/C=C/c1ccc(Cl)c(Cl)c1)NCCCCCN1CCC(NC(=O)c2ccc3ccccc3c2)CC1`: the growth inhibition in test [1] is 20%; in test [4], 87% (active). The inhibition is 8% in test [2] and -2% in test [3]. Besides, the outcome in test [5], in test [6], in test [7] and in test [8] was inactive.

In the case of `CC(C)c1ccc(Nc2nc(NCCc3cnc[nH]3)nc(NCc3ccccc3)n2)cc1`, the growth inhibition in test [1] is 2%; in test [4], 98% (active). In addition, the inhibition was 1% in test [2] and -2% in test [3]. For the same compound, the outcome in test [5], in test [6], in test [7] and in test [8] was inactive.

Turning to `COc1ccc(Oc2ccccc2CNCC2CCN(CC3CCCCC3)CC2)cc1`, the values for the growth inhibition in test [1] and in test [4] were 28% and 85% (active), respectively. The inhibition is 34% in test [2] and -8% in test [3]. For the same compound, the result in test [5], in test [6], in test [7] and in test [8] was inactive.

Regarding `O=S(=O)(NCCN1CCCC1)c1ccc(-c2cccc(CNCCc3cccs3)c2)s1`, the growth inhibition in test [1] is 44%; in test [4] it was 99% (active). Moreover, the inhibition in test [2] is 39%; in test [3], -2%. Also, the result in test [5], in test [6], in test [7] and in test [8] was inactive.

`Cc1[nH]c2ccccc2c(=O)c1Br`: the results for the growth inhibition in test [1] and in test [4] were 84% (active) and 94% (active), respectively. The inhibition is 2% in test [2] and 3% in test [3]. Further, the outcome in test [5], in test [6], in test [7] and in test [8] was inactive.

In the case of `Cc1cc(C(=O)CN2C(=O)NC3(CCCc4ccccc43)C2=O)c(C)n1Cc1ccco1` (stereo not drawn), the growth inhibition in test [1] is -5%; in test [4], 90% (active). The values for the inhibition in test [2] and in test [3] were 11% and 4%, respectively. Besides, the outcome in test [5], in test [6], in test [7] and in test [8] was inactive.

For `CCc1ccccc1N1CCN(CCCC(=O)c2ccc(NC(=O)c3ccc(Cl)cc3)cc2)CC1`, the growth inhibition in test [1] is 4%; in test [4], 90% (active). Further, the inhibition in test [2] is 17%; in test [3], 7%. Besides, the result in test [5], in test [6], in test [7] and in test [8] was inactive.

Take `CS(=O)(=O)N1CC2(CCN(CCC(NC(=O)Nc3ccccc3)c3ccc(Cl)c(Cl)c3)CC2)c2ccccc21` (stereo not drawn): the growth inhibition in test [1] was 72% (active); in test [4], 99% (active). Also, the inhibition is 23% in test [2] and 5% in test [3]. Also, the outcome in test [5], in test [6], in test [7] and in test [8] was inactive.

As for `CCC(C)(C)C1CCc2[nH]c3ccccc3c(=O)c2C1` (stereo not drawn), the growth inhibition is 96% (active) in test [1] and 97% (active) in test [4]. Also, the values for the inhibition in test [2] and in test [3] were 16% and -4%, respectively. Also, the outcome in test [5], in test [6], in test [7] and in test [8] was inactive.

Turning to `CCCN(Cc1nnc(-c2cccs2)o1)C(=O)CSc1nnnn1-c1ccc(C)c(C)c1`, the growth inhibition in test [1] was 80% (active); in test [4] it was 96% (active). In addition, the inhibition in test [2] was -7%; in test [3], 0%. In addition, the result in test [5], in test [6], in test [7] and in test [8] was inactive.

For the compound `CCCCc1cc(=O)oc2cc(C)cc(OCc3ccccc3F)c12`, the growth inhibition in test [1] is 78% (active); in test [4], 92% (active). Besides, the inhibition in test [2] was 8%; in test [3], -1%. In addition, the outcome in test [5], in test [6], in test [7] and in test [8] was inactive.

Regarding `COc1ccc2nc(Nc3nc(-c4ccccn4)cs3)sc2c1`, the growth inhibition is 94% (active) in test [1] and 93% (active) in test [4]. Besides, the inhibition in test [2] is 40%; in test [3] it was 4%. Further, the outcome in test [5], in test [6], in test [7] and in test [8] was inactive.

With `COc1cccc(C(NC(=O)c2ccccc2)c2ccc3cccnc3c2O)c1` (stereo not drawn), the growth inhibition in test [1] is 41%; in test [4], 89% (active). For the same compound, the inhibition in test [2] was 52% (active); in test [3], 2%. Also, the result in test [5], in test [6], in test [7] and in test [8] was inactive.

For the compound `Cc1cccc2[nH]c(-c3ccc(-c4cccc(NC(=O)Nc5ccsc5)c4)s3)nc12`, the growth inhibition in test [1] was 29%; in test [4], 100% (active). Also, the values for the inhibition in test [2] and in test [3] were 30% and -3%, respectively. In addition, the result in test [5], in test [6], in test [7] and in test [8] was inactive.

With `O=C1OC2(CN1CC1CCN(Cc3ccc(O)c(Cl)c3)CC1)c1ccccc1-c1ccccc12`, the results for the growth inhibition in test [1] and in test [4] were 96% (active) and 97% (active), respectively. Moreover, the inhibition in test [2] is 32%; in test [3], 0%. The result in test [5], in test [6], in test [7] and in test [8] was inactive.

In the case of `N#Cc1cccc([C@H](O)[C@@H]2CN(CCC3CCCCC3)CC[C@@]2(O)c2ccccc2)c1`, the growth inhibition was 100% (active) in test [1] and 98% (active) in test [4]. In addition, the inhibition in test [2] is -5%; in test [3], 3%. Besides, the outcome in test [5], in test [6], in test [7] and in test [8] was inactive.

Consider `CCNc1cc(C(=O)N[C@@H](Cc2ccccc2)[C@H](O)CNC2(C)CCCCC2)cc(N2CCCCS2(=O)=O)c1`, for which the growth inhibition in test [1] is 98% (active); in test [4], 100% (active). Also, the inhibition is 13% in test [2] and 2% in test [3]. The outcome in test [5], in test [6], in test [7] and in test [8] was inactive.

On to `COc1csc2cc(Br)ccc12`, for which the growth inhibition was -5% in test [1] and 101% (active) in test [4]. In addition, the inhibition in test [2] is 6%; in test [3], -3%. The result in test [5], in test [6], in test [7] and in test [8] was inactive.
